In test [1] the target is Ribosomal protein S6 kinase alpha-6 (Homo sapiens) (UniProt Q9UK32). The conditions noted are these: at 1 µM.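 Also: each value is a mean inhibition of RSK4 from a GSK PKIS panel screen.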
Test [2] deals with T1, Serine/threonine-protein kinase Sgk1 (Homo sapiens) (UniProt O00141).
T1 sequence (whole entry): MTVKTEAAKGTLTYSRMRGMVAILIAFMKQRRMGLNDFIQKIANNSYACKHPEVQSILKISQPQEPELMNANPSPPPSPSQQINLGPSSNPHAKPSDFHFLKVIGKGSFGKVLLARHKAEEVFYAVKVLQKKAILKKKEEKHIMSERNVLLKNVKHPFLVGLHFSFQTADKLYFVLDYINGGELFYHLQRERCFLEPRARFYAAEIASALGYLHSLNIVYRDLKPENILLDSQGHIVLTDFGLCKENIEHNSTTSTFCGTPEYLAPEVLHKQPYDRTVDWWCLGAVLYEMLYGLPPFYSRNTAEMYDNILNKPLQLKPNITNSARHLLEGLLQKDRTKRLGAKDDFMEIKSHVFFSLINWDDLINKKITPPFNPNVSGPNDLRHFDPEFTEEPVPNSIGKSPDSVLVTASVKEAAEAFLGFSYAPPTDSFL
The conditions noted are these: at 0.1 µM.

In test [3] the target is T1, Serine/threonine-protein kinase Sgk1 (Homo sapiens). The following applies: at 1 µM.
The target of test [4] is T2, Serine/threonine-protein kinase Sgk2 (Homo sapiens) (UniProt Q9HBY8).
T2 sequence (whole entry): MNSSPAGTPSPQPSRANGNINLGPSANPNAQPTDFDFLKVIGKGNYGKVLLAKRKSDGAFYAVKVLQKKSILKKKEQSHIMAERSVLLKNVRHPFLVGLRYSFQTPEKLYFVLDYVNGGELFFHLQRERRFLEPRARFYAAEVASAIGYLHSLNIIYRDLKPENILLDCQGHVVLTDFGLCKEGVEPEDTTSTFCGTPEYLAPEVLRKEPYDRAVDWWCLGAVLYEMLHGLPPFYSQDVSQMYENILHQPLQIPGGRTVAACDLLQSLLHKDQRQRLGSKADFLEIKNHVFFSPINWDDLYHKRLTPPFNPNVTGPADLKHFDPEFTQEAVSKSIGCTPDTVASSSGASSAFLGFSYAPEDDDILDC
The conditions noted are these: at 0.1 µM.

The target in test [5] is T2, Serine/threonine-protein kinase Sgk2 (Homo sapiens). The conditions noted are these: at 1 µM.
The target of test [6] is T3, Serine/threonine-protein kinase Sgk3 (Homo sapiens) (UniProt Q96BR1).
T3 sequence (whole entry): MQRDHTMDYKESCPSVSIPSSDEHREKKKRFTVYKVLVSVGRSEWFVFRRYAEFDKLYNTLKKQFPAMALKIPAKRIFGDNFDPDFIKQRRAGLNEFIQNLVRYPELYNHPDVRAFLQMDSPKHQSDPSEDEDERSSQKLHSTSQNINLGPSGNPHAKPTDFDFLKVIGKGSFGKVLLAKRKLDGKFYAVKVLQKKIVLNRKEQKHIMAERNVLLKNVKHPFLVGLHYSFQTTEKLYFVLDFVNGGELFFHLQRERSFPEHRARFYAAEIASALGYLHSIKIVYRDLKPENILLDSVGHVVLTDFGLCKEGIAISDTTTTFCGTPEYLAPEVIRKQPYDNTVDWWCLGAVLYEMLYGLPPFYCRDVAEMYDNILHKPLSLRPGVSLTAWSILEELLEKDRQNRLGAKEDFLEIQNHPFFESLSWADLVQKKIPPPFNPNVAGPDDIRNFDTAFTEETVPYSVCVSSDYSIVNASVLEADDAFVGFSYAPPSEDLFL
The following applies: at 0.1 µM.

In test [7] the target is T3, Serine/threonine-protein kinase Sgk3 (Homo sapiens). The conditions noted are these: at 1 µM.
Test [8] has as its target 5'-AMP-activated protein kinase catalytic subunit alpha-1 (Homo sapiens) (UniProt Q13131). The following applies: at 0.1 µM.
The target is the same in test [9]. The following applies: at 1 µM.
The target of test [10] is 5'-AMP-activated protein kinase catalytic subunit alpha-2 (Homo sapiens) (UniProt P54646). The following applies: at 0.1 µM.
Test [11] has the same target. The following applies: at 1 µM.
Test [12] addresses T4, NUAK family SNF1-like kinase 1 (Homo sapiens) (UniProt O60285).
T4 sequence (whole entry): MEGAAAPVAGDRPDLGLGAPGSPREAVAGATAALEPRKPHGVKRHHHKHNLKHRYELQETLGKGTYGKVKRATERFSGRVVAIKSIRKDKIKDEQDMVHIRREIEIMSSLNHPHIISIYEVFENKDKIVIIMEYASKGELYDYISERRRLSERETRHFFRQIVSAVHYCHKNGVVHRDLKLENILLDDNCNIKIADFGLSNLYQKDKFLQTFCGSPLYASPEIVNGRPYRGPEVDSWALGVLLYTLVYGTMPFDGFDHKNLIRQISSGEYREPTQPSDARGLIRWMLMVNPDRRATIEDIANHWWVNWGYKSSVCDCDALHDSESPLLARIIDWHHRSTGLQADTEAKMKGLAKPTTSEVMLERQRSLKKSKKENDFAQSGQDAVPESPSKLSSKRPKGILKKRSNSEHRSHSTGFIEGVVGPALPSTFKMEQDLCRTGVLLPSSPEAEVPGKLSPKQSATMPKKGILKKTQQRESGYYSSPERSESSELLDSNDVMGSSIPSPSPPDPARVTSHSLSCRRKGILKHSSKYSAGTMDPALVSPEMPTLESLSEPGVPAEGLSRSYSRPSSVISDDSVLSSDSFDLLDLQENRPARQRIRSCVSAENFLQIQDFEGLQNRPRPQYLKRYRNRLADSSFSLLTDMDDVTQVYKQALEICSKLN
The following applies: at 0.1 µM.

The target in test [13] is T4, NUAK family SNF1-like kinase 1 (Homo sapiens). The conditions noted are these: at 1 µM.
Test [14] concerns the target T5, Serine/threonine-protein kinase BRSK1 (Homo sapiens) (UniProt Q8TDC3).
T5 sequence (whole entry): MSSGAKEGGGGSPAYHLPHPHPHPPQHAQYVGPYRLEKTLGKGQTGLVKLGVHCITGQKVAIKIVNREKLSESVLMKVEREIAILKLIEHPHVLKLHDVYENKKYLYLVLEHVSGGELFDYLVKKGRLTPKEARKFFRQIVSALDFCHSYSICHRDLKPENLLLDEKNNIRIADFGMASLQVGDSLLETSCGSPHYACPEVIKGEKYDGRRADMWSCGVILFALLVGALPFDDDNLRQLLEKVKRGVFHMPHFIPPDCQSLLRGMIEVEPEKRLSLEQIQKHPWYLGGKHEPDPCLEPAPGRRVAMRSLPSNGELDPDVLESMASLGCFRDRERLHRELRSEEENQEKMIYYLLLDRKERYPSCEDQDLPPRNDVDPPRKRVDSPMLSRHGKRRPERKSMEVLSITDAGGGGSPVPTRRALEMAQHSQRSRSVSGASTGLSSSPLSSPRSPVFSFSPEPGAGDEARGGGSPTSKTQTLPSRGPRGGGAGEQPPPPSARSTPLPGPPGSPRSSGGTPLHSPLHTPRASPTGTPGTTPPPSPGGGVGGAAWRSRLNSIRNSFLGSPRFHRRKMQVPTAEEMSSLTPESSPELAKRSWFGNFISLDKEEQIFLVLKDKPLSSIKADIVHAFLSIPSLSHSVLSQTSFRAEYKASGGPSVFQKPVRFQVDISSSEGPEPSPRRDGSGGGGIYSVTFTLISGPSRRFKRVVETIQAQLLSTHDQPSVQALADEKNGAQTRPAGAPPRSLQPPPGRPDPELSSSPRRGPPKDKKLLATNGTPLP
The following applies: at 0.1 µM.

Test [15] deals with T5, Serine/threonine-protein kinase BRSK1 (Homo sapiens). The conditions noted are these: at 1 µM.
In test [16] the target is T6, Serine/threonine-protein kinase BRSK2 (Homo sapiens) (UniProt Q8IWQ3).
T6 sequence (whole entry): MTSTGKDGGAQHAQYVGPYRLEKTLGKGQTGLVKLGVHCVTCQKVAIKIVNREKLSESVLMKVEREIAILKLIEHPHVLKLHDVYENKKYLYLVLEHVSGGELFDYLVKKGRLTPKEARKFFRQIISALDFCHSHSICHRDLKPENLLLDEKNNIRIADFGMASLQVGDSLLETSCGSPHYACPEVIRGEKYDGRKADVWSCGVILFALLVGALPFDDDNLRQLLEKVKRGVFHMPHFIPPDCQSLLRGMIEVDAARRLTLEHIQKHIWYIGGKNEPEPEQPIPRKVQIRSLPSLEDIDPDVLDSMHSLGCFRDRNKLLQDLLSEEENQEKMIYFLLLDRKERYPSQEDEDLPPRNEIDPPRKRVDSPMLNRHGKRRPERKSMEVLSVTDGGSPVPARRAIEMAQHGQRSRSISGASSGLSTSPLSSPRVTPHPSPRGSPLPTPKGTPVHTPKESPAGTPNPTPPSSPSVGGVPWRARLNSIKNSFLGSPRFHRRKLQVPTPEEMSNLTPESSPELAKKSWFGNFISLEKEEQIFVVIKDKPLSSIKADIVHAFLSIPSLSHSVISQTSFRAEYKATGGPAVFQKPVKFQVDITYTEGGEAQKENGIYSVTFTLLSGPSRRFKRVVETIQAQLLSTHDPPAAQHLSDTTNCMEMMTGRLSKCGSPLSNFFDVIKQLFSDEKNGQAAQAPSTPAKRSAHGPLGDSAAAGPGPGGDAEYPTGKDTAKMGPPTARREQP
The conditions noted are these: at 0.1 µM.

Test [17] concerns the target T6, Serine/threonine-protein kinase BRSK2 (Homo sapiens). The conditions noted are these: at 1 µM.
For test [18], the target named is Calcium/calmodulin-dependent protein kinase type 1D (Homo sapiens) (UniProt Q8IU85). The following applies: at 0.1 µM.
The target is the same in test [19]. The following applies: at 1 µM.
The target of test [20] is Calcium/calmodulin-dependent protein kinase type II subunit alpha (Homo sapiens) (UniProt Q9UQM7). The following applies: at 0.1 µM.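 Also: reported values are averages (mean inhibition of CAMK2A).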

Here are results for three molecules from ChEMBL document CHEMBL1961873, “Compounds: GSK PKIS; Assays: Nanosyn kinase panel” (2012).

In general, inhibition refers to the drop in the measured response relative to a control, in per cent.

Calcium/calmodulin-dependent protein kinase type 1D (Homo sapiens), sequence (Q8IU85 whole entry, looked up): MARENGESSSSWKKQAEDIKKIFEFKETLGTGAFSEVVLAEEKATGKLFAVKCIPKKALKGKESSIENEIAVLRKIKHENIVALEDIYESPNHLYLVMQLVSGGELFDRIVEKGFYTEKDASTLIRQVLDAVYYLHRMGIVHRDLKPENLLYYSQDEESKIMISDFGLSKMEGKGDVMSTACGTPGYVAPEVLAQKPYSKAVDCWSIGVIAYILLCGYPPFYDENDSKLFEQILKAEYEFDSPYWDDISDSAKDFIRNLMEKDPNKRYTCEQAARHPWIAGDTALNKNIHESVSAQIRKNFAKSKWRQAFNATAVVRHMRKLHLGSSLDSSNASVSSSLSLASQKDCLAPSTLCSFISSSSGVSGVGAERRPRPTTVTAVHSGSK
5'-AMP-activated protein kinase catalytic subunit alpha-1 (Homo sapiens), sequence (Q13131 whole entry, looked up): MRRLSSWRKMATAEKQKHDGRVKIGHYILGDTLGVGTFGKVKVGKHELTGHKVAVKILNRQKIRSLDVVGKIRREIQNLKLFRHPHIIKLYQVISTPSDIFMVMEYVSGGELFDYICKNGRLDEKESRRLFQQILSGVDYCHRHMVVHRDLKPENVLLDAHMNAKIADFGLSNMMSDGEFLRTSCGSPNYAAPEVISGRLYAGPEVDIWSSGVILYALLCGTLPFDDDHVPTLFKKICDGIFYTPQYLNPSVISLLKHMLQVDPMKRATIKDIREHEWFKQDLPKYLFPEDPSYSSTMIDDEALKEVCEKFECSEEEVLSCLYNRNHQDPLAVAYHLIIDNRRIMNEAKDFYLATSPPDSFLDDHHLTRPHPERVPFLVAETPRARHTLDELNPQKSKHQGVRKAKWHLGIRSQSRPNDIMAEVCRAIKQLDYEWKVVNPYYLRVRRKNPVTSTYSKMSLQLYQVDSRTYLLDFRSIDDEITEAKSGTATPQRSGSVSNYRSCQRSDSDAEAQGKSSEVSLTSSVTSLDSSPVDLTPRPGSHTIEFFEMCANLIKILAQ
5'-AMP-activated protein kinase catalytic subunit alpha-2 (Homo sapiens), sequence (P54646 whole entry, looked up): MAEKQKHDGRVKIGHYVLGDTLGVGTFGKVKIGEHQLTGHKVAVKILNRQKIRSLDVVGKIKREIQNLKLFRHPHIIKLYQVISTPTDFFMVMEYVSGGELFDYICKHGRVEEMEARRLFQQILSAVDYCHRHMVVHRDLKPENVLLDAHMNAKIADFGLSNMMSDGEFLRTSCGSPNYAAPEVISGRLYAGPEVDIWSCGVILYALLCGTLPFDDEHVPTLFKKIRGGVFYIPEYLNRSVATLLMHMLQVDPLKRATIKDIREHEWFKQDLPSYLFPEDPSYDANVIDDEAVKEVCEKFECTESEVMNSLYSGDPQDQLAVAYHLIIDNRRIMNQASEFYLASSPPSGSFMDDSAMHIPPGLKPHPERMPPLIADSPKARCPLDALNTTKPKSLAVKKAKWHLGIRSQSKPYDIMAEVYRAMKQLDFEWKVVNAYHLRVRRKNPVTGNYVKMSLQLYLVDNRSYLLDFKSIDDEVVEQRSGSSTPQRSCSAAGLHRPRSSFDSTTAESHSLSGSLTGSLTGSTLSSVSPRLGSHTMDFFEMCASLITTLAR
Calcium/calmodulin-dependent protein kinase type II subunit alpha (Homo sapiens), sequence (Q9UQM7 whole entry): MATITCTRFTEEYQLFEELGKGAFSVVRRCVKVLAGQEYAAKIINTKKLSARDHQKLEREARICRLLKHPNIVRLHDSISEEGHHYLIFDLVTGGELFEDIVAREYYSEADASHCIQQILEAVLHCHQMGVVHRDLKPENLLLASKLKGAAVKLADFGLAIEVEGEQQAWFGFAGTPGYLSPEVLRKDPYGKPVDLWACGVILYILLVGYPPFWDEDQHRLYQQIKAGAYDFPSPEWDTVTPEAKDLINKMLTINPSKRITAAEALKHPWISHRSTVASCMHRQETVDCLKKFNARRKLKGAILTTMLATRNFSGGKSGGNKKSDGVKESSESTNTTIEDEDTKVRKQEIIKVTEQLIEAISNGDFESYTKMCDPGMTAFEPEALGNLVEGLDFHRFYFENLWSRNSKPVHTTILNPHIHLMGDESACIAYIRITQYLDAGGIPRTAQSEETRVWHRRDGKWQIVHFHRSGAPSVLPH
Ribosomal protein S6 kinase alpha-6 (Homo sapiens), sequence (Q9UK32 whole entry): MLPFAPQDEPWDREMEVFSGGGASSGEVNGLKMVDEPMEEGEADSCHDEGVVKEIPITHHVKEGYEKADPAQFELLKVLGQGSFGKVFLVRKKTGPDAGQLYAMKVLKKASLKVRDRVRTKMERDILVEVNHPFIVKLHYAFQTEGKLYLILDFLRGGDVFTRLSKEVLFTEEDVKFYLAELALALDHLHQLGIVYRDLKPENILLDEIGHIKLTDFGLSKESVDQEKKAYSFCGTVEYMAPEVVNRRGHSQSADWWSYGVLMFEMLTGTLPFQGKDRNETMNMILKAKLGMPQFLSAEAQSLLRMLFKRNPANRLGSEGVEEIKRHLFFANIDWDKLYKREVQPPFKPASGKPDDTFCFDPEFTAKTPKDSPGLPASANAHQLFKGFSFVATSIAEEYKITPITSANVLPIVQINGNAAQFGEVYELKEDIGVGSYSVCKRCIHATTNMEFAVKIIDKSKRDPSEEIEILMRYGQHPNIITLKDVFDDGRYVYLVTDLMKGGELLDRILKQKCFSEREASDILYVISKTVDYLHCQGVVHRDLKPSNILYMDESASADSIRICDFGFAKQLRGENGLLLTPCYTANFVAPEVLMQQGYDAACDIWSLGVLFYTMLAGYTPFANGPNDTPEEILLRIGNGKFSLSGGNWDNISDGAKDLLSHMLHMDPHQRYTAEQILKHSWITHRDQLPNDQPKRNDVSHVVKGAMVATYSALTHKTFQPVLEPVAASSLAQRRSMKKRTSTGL

In the case of `CC1=C(C(=O)Nc2ccc3[nH]ncc3c2)C(c2ccc(F)cc2)NC(=O)N1` (centres undefined), the inhibition is 2.82% in test [1]; 1.11% in test [2]; 7.18% in test [3]; -1.1% in test [4]; 4.13% in [5]; 4.02% in test [6]. Also, the inhibition was determined as 6.8% in test [7]; 3.82% in [8]; 20.4% in test [9]; 3.59% in [10]; 5.96% in [11]; 4.1% in [12]. Also, the inhibition in test [13] turned out to be 11.3%; in test [14] it was 1.49%; in test [15], 8.31%; in test [16], 1.99%; in test [17] it was 15.5%; in [18], 0.49%. The figures for the inhibition in test [19] and in test [20] were -0.14% and -0.47%, respectively.
As to `COc1ccc(COc2ccc(Cc3cnc(N)nc3N)cc2OC)cc1`, the inhibition in test [1] is -0.61%; in test [2] it was 5.08%; in [3], 1.31%; in test [4] it was 4.24%; in test [5] it was 3%; in [6], 2.57%. Moreover, the inhibition is 1.28% in [7]; -0.17% in test [8]; -0.28% in test [9]; 2.65% in test [10]; 2.37% in test [11]; 3.64% in test [12]. Besides, the inhibition in [13] is 3.71%; in test [14] it was 4.29%; in [15], 3.19%; in test [16], 2.82%; in [17], 2.49%; in [18], 3.83%. The figures for the inhibition in test [19] and in test [20] were 5.51% and 3.64%, respectively.
With `Cc1ccc(NC(=O)c2ccnc(N3CCCC3)c2)cc1-c1ccc(C(=O)NCC2CC2)cc1`, the inhibition in test [1] stood at 4.24%; in test [2], 5.73%; in test [3] it was 4.14%; in [4], 2.67%; in [5] it was 6.84%; in [6], 1.32%. In addition, the inhibition amounted to 1.99% in test [7]; 6.18% in [8]; 7.1% in test [9]; 6.89% in [10]; 8.93% in [11]; 5.1% in test [12]. In addition, the inhibition in [14] worked out at 3.85%; in [15], 3.6%; in test [16], 2.81%; in test [17] it was 4.83%; in [18] it was 0.91%; in test [19], 2.39%. In addition, in [20], the inhibition stood at 4.45%.
